Source: PubChem (National Center for Advancing Translational Sciences (NCATS))
Rows were chosen to be rich in hits. Some 5.9% of all compounds tested hit in one or more screens of this group.
HepG2 viability = HepG2 cytotoxicity, counter-screen for TGF-b inhibitors; HepG2 CAGA-GFP viability, ATP luminescence, 18 h; Potency, µM (series often up to 46.1 µM), for the others: at the top dose activity change, negative = cytotoxicity, most hits filed as cytotoxic; actives 0.76% (n = 410,000); AID 588856
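CellTiter-Glo luminescence gave cytotoxicity after 18 hours at 37 degrees C. The cells were HepG2 CAGA-GFP in 1% FBS DMEM, stimulated with 500 pg/mL TGF-beta after compound addition. %Activity was normalised to no-cell wells (complete cell-killing) and DMSO (no toxicity), and curves were fitted and classified.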
S2 tox = reduces viability in counter-screen for ATXN expression inhibitors. S2 cells (HEK-293 line with an ATXN2-luciferase reporter) viability, CellTiter-Fluor protease fluorescence, 24 h. Potency, µM (series often up to 56.7 µM), most hits filed as cytotoxic. actives 0.49% (n = 400,000). AID 651635; note: nearly all actives have a fitted effect of over 40% in size
TGFb SMAD3 inh = TGF-b pathway inhibition; HepG2 CAGA-GFP TGF-b/SMAD3 reporter, GFP fluorescence, 18 h; TGF-beta stimulated, 500 pg/mL final; Potency, µM (top dose mostly 46.1 µM), for the others: at the top dose activity, negative = inhibition, hits mostly inhibitors; actives 1.2% (n = 410,000); AID 588855; note: % is set by controls: 0 for no effect and ±100 for the full control effect; nearly all actives have a fitted effect of over 65% in size
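Inhibition of TGF-beta-driven CAGA-GFP reporter expression in HEPG2 cells is measured by cellular GFP fluorescence after 18 h stimulation with 500 pg/mL recombinant TGF-beta in 1% FBS medium at 37 degrees C.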
KB-V1 MDR tox = kills drug-selected multidrug resistant KB-V1 cells; KB-V1 MDR cells viability, CellTiter-Glo, 72 h; Potency, µM (doses to about 46.1 µM), usual class: cytotoxic; actives 3.4% (n = 400,000); note: % is set by controls: 0 for no effect and ±100 for the full control effect; nearly all actives have a fitted effect of over 60% in size
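KB-V1, DMEM (no phenol red) + 10% FBS; cpd pin-transferred, titration series; 72 h, 37 degrees C; CellTiter-Glo, luminescence. Data normalized, curve-fit.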
ATXN2 expr inh = reduces ATXN2 reporter expression in HEK-293 cells; HEK-293 ATXN2-luciferase reporter, luminescence, 24 h; Potency, µM (series often up to 57 µM), for inactives: at the top dose activity change, negative = inhibition, actives largely listed as inhibitors; actives 0.72% (n = 360,000); note: % is set by controls: 0 for no effect and ±100 for the full control effect; nearly all actives have a fitted effect of over 55% in size
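ATXN2-luciferase reporter cells (luciferase flanked by upstream and downstream ATXN2 gene portions) were treated 24 h at 37 °C with compounds at up to 57 uM. SteadyGlo luminescence gave expression; GF-AFC fluorescence gave viability.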
KB-3-1 cytotox = KB-3-1 parental cell cytotoxicity | KB-3-1 viability, CellTiter-Glo ATP luminescence, 72 h | Potency, µM (doses to about 46.1 µM), hits mostly cytotoxic | actives 1.4% (n = 400,000); note: % is set by controls: 0 for no effect and ±100 for the full control effect; nearly all actives have a fitted effect of over 60% in size
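Luminescent ATP read-out (CellTiter-Glo) measures survival of drug-naive KB-3-1 cells after 72 h compound exposure at 37 °C. Titration series was screened from lowest to highest concentration, with DMSO vehicle plates as background controls.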
Active calls of the source: *; i = inactive; ? = inconclusive; · = no result given. Calls come from the whole dose curve; as a rule, active = well fitted curve in the direction sought with a large enough effect; inconclusive = small, poorly fitted or top-dose-only effect, or another doubt; inactive = no such curve, though single readings can be large; an effect the other way counts as inactive or inconclusive. Potency is the fitted concentration of half-maximal effect.

SMILES | HepG2 viability | S2 tox | TGFb SMAD3 inh | KB-V1 MDR tox | ATXN2 expr inh | KB-3-1 cytotox
COc1ccc(NC(=O)CN(C)C(=O)c2cccc(NS(=O)(=O)c3ccc(Br)cc3)c2)cc1 | 0.0% | ? | -16.4% | i | -1.6% | i
Cc1cnc(-n2ncc(C(=O)NCC(C)(C)N3CCOCC3)c2C(C)C)nc1-c1ccc(F)cc1 | · | i | · | · | · | ·
COc1ccc(C2CC(c3ccc4ccccc4c3)=NN2C(=O)CNC2CCCCC2)cc1 (stereo not given) | 12.6µM* | · | ? | ? | · | i
OC(CN1c2ccccc2Sc2ccccc21)Cn1nnc2ccccc21 (stereo not given) | 17.8µM* | ? | 0.0% | 16.4µM* | -10.7% | ?
CC(C)(C)c1cc(OC(=O)C2CCCC2)ccc1O | -53.8% | i | ? | i | -11.2% | i
CCOc1ccc(CCNC(=O)CCN2N=C(c3ccc(OC)cc3)CCC2=O)cc1OCC | -23.8% | · | ? | · | · | ·
COc1ccc(Br)cc1CNC(=O)CCSCc1ccc(C)cc1 | -30.6% | · | ? | · | · | ·
O=C(CNc1cccc(C(F)(F)F)c1)Nc1cccc(S(=O)(=O)N2CCCC2)c1 | -10.5% | i | ? | ? | ? | ?
CC(C)CNc1ncnc2onc(-c3ccc(Cl)cc3)c12 | -0.1% | i | 3.8% | i | 0.6% | i
Cc1cc(/C=C(\C#N)C(=O)N2CCCCC2)cc(C)c1O | -5.3% | i | 1.8% | ? | -1.3% | 16.4µM*
CCCCCCCCCCCCCCCCn1cc[n+](CC(C)=O)c1 | -103.9% | 29.9µM* | 20µM* | i | ? | 8.2µM*
CO[C@H]1C=CC=C(C)C(=O)NC2=CC(=O)C(NCCN(C)C)=C(C[C@@H](C)C[C@H](OC)[C@@H](O)[C@@H](C)C=C(C)[C@@H]1OC(N)=O)C2=O | · | · | · | · | 0.0769µM* | ·
CCCc1ccc(C(=O)NNC(=O)c2ccc(Cl)cc2)cc1 | -2.3% | i | -2.1% | i | 9.9% | i
COC(=O)c1cnc(Oc2ccc(NC(=O)NC(=O)c3c(OC)cccc3OC)cc2)cc1C(F)(F)F | 4.6% | i | ? | 2.31µM* | 37.5% | ?
CCc1ccc(Nc2cc(C(=O)NCCCN3CCOCC3)c3ccccc3n2)cc1 | 7.08µM* | ? | -4.9% | i | -30.6% | ?
CCN(CC)c1ccc(-c2nnc(SCC(=O)NCc3ccco3)n2CC)cc1 | -37.7% | · | -23.4% | i | · | i
CN1C(=O)c2cccc3c(S(=O)(=O)N(C)C)ccc1c23 | -0.2% | · | 12.2% | i | 25.5% | i
O=C(N/N=C/c1ccc(O)cc1)c1cc(-c2ccccc2)nc2ccccc12 | -19.3% | i | 0.8% | i | 107.6% | ?
Cc1ccc(C)c(N2CCN(CCCNC(=O)Cn3c(-c4cccs4)cc4ccccc43)CC2)c1 | -106.6% | ? | 12.6µM* | i | 25.1µM* | i
O=C(CCc1nc(-c2ccccc2F)no1)NC1CCCCCC1 | -8.8% | i | -21.9% | 16.4µM* | -3.1% | ?
O=C(N/N=C/c1ccc2c(c1)OCO2)c1cc(-c2ccc(F)cc2)nc2ccccc12 | 0.9% | ? | -3.5% | 8.2µM* | 30.1% | ?
O=C(NCc1ccccc1)C1Cc2c(-c3cccc(F)c3)ccnc2O1 (stereo not given) | -11.8% | i | ? | 1.46µM* | 1.6% | 4.61µM*
Cc1c(Cl)cccc1-n1ncc(C(=O)N2CCOCC2)c1C1CCN(C(=O)OC(C)(C)C)CC1 | 0.9% | i | -0.4% | i | 1.2% | i
COc1cccc(N/C(SCc2cccc([N+](=O)[O-])c2)=C(/C#N)C(=O)NCc2cccs2)c1 | 6.8% | i | 6.1% | i | -27.9% | i
C[C@H](CO)N1C[C@H](C)[C@@H](CN(C)C(=O)Nc2ccc(C(F)(F)F)cc2)Oc2c(NC(=O)Nc3ccc(C(F)(F)F)cc3)cccc2C1=O | -114.0% | 15.8µM* | 14.1µM* | ? | ? | 16.4µM*
SMILES | HepG2 viability | S2 tox | TGFb SMAD3 inh | KB-V1 MDR tox | ATXN2 expr inh | KB-3-1 cytotox
Cc1ccc(CNC(=O)C2CCN(S(=O)(=O)c3ccc4c(c3)CCCN4C(=O)C3CCC3)CC2)cc1 | -4.0% | i | ? | ? | -0.5% | ?
O=C(Cc1ccc(-c2ccccc2)cc1)NCc1ccccc1 | 0.8% | i | ? | 0.291µM* | 5.1% | 0.082µM*
O=c1cc(-c2cccc(F)c2)oc2ccccc12 | -3.4% | i | 11.9% | ? | 21.4% | i
COC(=O)c1cc(NC(=O)c2cc3sccc3n2Cc2ccc(Cl)cc2)cc(C(=O)OC)c1 | -8.1% | i | -15.6% | i | 9.3% | i
CCOC(=O)/C=C/S(=O)(=O)c1ccc(NC(C)=O)cc1 | 2µM* | ? | ? | i | ? | 14.6µM*
Oc1ccccc1-c1nc(NCc2ccco2)c2ccccc2n1 | -31.3% | i | 26.5% | i | -27.5% | i
CC(C)Oc1cc(NC(=O)CSCC(=O)Nc2cccc(C(F)(F)F)c2)c(Cl)cc1Cl | -87.1% | ? | 11.2µM* | 13µM* | ? | i
O=[N+]([O-])c1c(NCCCO)cc(SCc2ccco2)c2nonc12 | -55.1% | · | 11.2µM* | i | 0.0% | i
CCOc1ccccc1CNC(=O)c1cccn1-c1nnc(N2CCCCC2)s1 | -34.7% | · | ? | ? | · | i
COc1ccc(NC(=O)CCCn2c(=O)c3sccc3n(Cc3ccc(C)cc3C)c2=O)cc1 | 4.9% | i | -23.1% | 8.2µM* | -1.9% | i
COc1ccc(NC(=O)Nc2nnc(N3CCCC3)s2)cc1 | -8.7% | i | ? | ? | 14.2% | i
COc1cccc(CCNc2ncnc3sc(C(=O)N4CCN(C)CC4)c(C)c23)c1 | · | i | · | · | · | ·
O=C(CSc1nc2ccccc2n1Cc1ccc(F)c(Cl)c1)N1CCN(c2ccc(F)cc2)CC1 | -3.8% | i | -6.3% | ? | 6.3% | i
COc1ccc(OC)c(NC(=O)C2CCN(c3cc(-c4ccccc4)nc4ncnn34)CC2)c1 | 0.2% | i | -8.0% | 14.6µM* | ? | i
CCOc1ccc(CCNC(=O)c2c(C)oc3ncn(CC(C)C)c(=O)c23)cc1 | -20.1% | i | -6.3% | i | -5.5% | i
CCS(=O)(=O)c1cccc(-c2cc(C(=O)NC3CCN(C)CC3)c(C)c3[nH]c4ncc(C)cc4c23)c1 | · | · | · | · | 1.93µM* | ·
